Among all 390,000 compounds or so, about 4,000 (1%) were called active. Roughly 7% stayed inconclusive and do not appear here. For the sample, actives were picked, then their nearest neighbours and some compounds at random. A number with no mark means an inactive call. The call rests on the fitted dose curve; in most records, active means well fitted inhibition curve with a large enough effect; inconclusive means small, poorly fitted or top-dose-only effect, or another doubt; inactive means no such curve, though single readings can be large or run the other way.
Each compound was assayed against DNA polymerase iota (Homo sapiens) (UniProt Q9UNA4) (assay: qHTS for Inhibitors of Polymerase Iota). Conditions: Pol iota fluorescent replication assay, 10 min; series mostly up to 115 µM; activity, negative = inhibition: at the top concentration.
Excerpt: DNA polymerases, such as Pol iota, are specifically involved in DNA repair. Pol iota specifically plays an important role in translesion synthesis, where the normal high-fidelity DNA polymerases cannot proceed and DNA synthesis stalls. […] Thus, while pol eta's (and most likely iota's) normal function is to protect humans against the deleterious consequences of DNA damage, under certain conditions they can have deleterious effects on human health. As a consequence, we propose to utilize a high throughput replication assay to identify small molecule inhibitors of pol iota.
In a collaboration between the National Institute of Child Health & Human Development (NICHD) and NIH Chemical Genomics Center, a high-throughput, fluorescent screen was developed to screen the NIH Molecular Libraries Small Molecule Repository (MLSMR). This screen is used to identify inhibitors of pol iota.
NIH Chemical Genomics Center [NCGC]
NIH Molecular Libraries Probe Centers Network [MLPCN]
Assay Submitter (PI): Roger Woodgate, NICHD)
Three microliters of reagents (buffer in column 3 and 4 as negative control and 10 nM Pol iota in columns 1, 2, and 5-48) will be dispensed into 1,536-well black solid-bottomed plate. Compounds (23 nL) will be transferred via Kalypsys pin tool equipped with 1536-pin array. The plates will then be incubated for 15 min at room temperature, and 1 µL substrate (50 nM final concentration) will be added to start the reaction and kinetically read twice at 0 min and 10 min on the Viewlux reader.
Potency means the concentration at half of the fitted maximal effect.

DNA polymerase iota (Homo sapiens), sequence (Q9UNA4 whole entry, looked up): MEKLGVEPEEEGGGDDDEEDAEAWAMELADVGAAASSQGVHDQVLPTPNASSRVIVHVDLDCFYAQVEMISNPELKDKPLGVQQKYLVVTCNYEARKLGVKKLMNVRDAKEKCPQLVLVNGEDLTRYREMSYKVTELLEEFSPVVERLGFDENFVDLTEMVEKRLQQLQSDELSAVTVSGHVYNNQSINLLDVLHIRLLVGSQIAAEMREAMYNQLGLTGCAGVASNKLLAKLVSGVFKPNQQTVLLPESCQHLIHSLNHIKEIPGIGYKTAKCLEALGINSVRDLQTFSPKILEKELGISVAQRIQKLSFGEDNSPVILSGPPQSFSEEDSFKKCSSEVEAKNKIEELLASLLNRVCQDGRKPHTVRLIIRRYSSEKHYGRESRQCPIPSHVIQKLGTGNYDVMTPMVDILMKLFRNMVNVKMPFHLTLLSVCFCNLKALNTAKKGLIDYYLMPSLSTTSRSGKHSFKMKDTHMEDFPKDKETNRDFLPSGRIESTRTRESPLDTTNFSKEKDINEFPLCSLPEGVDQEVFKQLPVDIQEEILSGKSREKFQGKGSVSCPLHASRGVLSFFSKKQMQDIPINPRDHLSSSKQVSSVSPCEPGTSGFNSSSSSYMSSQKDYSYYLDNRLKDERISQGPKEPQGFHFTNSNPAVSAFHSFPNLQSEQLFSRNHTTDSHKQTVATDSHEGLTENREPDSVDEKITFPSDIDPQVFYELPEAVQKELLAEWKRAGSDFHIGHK

| SMILES | Potency | activity, negative = inhibition [%] |
| --- | --- | --- |
| COc1ccc2[nH]c(=O)c(CNc3ccc(C)c(C)c3)cc2c1 |  | 6.15 |
| C=CCOc1c(Br)cc(/C=N\n2nnnc2N)cc1OC |  | 8.73 |
| COC1=C/C(=C/c2c(N)n3nc(CC(=O)N4CCOCC4)sc3nc2=O)C=CC1=O | 22.4 µM (active) |  |
| COc1ccc(-c2c(C)c3ccc(O)c(CN4CCN(C)CC4)c3oc2=O)cc1OC |  | -12.2 |
| Cc1ccc(NC(=O)c2cc(-c3ccc(C)o3)nc3ccccc23)nc1 | 20 µM (active) |  |
| Cc1ccc(-c2nn(-c3ccccc3)cc2/C=C2\SC(=S)N(CCCCCC(=O)O)C2=O)o1 | 89.1 µM (active) |  |
| CCOc1ccc(NC(=O)c2ccc(NC(=O)COC(=O)c3ccc(NC(=O)CC#N)cc3)cc2)cc1 | 8.91 µM (active) |  |
| CCc1ccc(NC(=O)c2sc3nc4c(cc3c2N)CN(CC)CC4)cc1 |  | 7.62 |
| C/C(CC(=O)N1CCN(C=O)CC1)=N\NC(=O)c1ccc(Br)cc1 |  | -25.6 |
| COc1c(O)cc2oc(-c3ccc(O)c(O)c3)cc(=O)c2c1O | 7.94 µM (active) |  |
| CCCC12CN3CC(C)(CN(C1)C3c1ccccc1Cl)C2=O (centres undefined) |  | -15.2 |
| O=C(O)c1ccc(NN=CC2=C(N3CCOCC3)/C(=C/c3ccccc3)CC2)cc1 | 20 µM (active) |  |
| COc1ccc(N2CCN(Cc3nc4c(c(=O)[nH]c(=O)n4C)n3Cc3ccc(Cl)cc3)CC2)cc1 |  | 25.9 |
| O=[N+]([O-])c1cc(-c2nc(-c3ccccc3)no2)ccc1NCc1ccco1 |  | -8.87 |
| COc1cccc(-c2nn(-c3ccccc3)cc2/C=C(\C#N)C(=O)NCCCn2ccnc2)c1 |  | 196 |
| O=C(O)c1ccc(Cn2c(SCc3ccc(F)cc3)nc3ccncc32)cc1 |  | -4.26 |
| COc1cccc(CNC(=O)CSc2c3c(nc4cc(Cl)ccc24)CCCC3)c1 |  | 25.5 |
| Cc1[nH]c2ccccc2c1C(=O)C(=O)N(C)c1ccccc1 |  | 27.1 |
| COc1cccc2c1cc1c(=O)n(CC(=O)N3CCN(c4cccc(Cl)c4)CC3)nc(C)n12 |  | -0.335 |
| CCc1nc2cccnc2n1-c1ccc(CC(=O)Nc2c(C)cccc2C)cc1 |  | 7.57 |
| O=C(Nc1ccc(Cl)cc1)c1cnn2c1NC(=C1CC1)C=C2C(F)F |  | 2.31 |
| O=C(c1cc(-c2ccc(Cl)s2)nc2ccccc12)N1CCOCC1 |  | 9.16 |
| O=C(O)C1CCN(c2ccc([N+](=O)[O-])cc2[N+](=O)[O-])CC1 | 20 µM (active) |  |
| Cc1cc(C)cc(NS(=O)(=O)c2cc3c(cc2C)NC(=O)CO3)c1 |  | 2.58 |
| Cc1ccc(S(=O)(=O)CCC(=O)OCC(=O)N(C)C2CCS(=O)(=O)C2)cc1 (centres undefined) |  | 22.2 |

| SMILES | Potency | activity, negative = inhibition [%] |
| --- | --- | --- |
| CCc1cccc(CC)c1NC(=O)Cn1c(=O)c(-c2cc(C)ccc2NC(C)=O)nc2ccccc21 |  | 0.919 |
| COc1cc(NC(=O)c2nc3ccccc3nc2C)cc(OC)c1OC |  | 33.3 |
| Cc1ccccc1-c1nnc(SCC(=O)NCc2ccc3c(c2)OCO3)n1C |  | 15.5 |
| CC1CCN(C(=O)CCc2nnc3ccc(NCc4ccco4)nn23)CC1 |  | 19.1 |
| O=C(c1cc2c(s1)CCC2)N1CCN(c2ccccc2)CC1 | 25.1 µM (active) |  |
| COCCNC(=O)Nc1ccc2nc(-c3ccco3)c(-c3ccco3)nc2c1 | 2.82 µM (active) |  |
| CC1CCN(c2ccc([N+](=O)[O-])cc2C(N)=O)CC1 |  | 0.643 |
| CC(=O)c1ccc[n+](C(C)CCC(C)[n+]2cccc(C(C)=O)c2)c1 (centres undefined) |  | 64 |
| CC(=O)c1ccc(S(=O)(=O)N2CCC3(CC2)OCCO3)cc1 |  | 16.8 |
| O=C(N/N=C/c1ccco1)c1ccc(NC(=O)C2CC2)cc1 |  | -9.3 |
| O=C(COc1ccccc1)Nc1ccc(N2CCN(C(=O)c3cccs3)CC2)cc1 |  | 115 |
| COc1cc(C)ccc1OCCSc1nc2ccc(NC(=O)c3ccc(C)cc3)cc2s1 |  | 7.04 |
| COc1ccc(Nc2ncc3c(n2)CCN(C(=O)OC(C)(C)C)C3)cc1 |  | 10.5 |
| O=c1nc2s/c(=C\c3ccco3)c(=O)n2nc1Cc1ccccc1 | 7.94 µM (active) |  |
| Cc1cccn2c(=O)c(/C=C(\C#N)S(=O)(=O)c3ccc(Cl)cc3)c(N3CCC(C(N)=O)CC3)nc12 |  | -8.99 |
| Cc1ccccc1NC(=O)Cn1c(=O)n(CCc2ccccc2)c(=O)c2ccccc21 |  | 23.8 |
| OC(CBr)CN1CCCCC1 (centres undefined) |  | 21.6 |
| CCOC(=O)c1c(SCC(=O)Nc2cccc(C)c2C)nc(=O)[nH]c1C |  | -9.72 |
| Cc1c(CCO)sc[n+]1CC(=O)c1ccc2ccccc2c1 |  | 5.31 |
| Cc1oc2c(c1C(=O)N1CCOCC1)C(=O)c1ccccc1C2=O |  | -7.65 |
| Cc1cc(-c2n[nH]c(=S)n2-c2ccc(C)c(C)c2)no1 |  | -3.17 |
| CCOc1ccccc1N(CC)C(=O)Nc1cn(C)c(=O)c2ccccc12 |  | 28.1 |
| O=C(Nc1c(-c2ccc(F)cc2)nc2ccccn12)c1cccc(F)c1 |  | -14.9 |
| CCC(CC)c1nn2cc(-c3ccccc3)nc2s1 |  | -4.42 |

Source: PubChem BioAssay AID588590 (National Center for Advancing Translational Sciences (NCATS), 2011)
